Measurements taken from PubChem BioAssay (NCI).
This is part of a sample that, as a whole, favours compounds with a hit. Of some 83,000 tested, about 20% had one in any assay.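 Single-dose data. Exposure time 48 hours. Values below 10 considered active.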 Unmarked numbers belong to inactive results. Activity calls are given as the source filed them.

Experiments:
Assay in all cases: NCI-60 one-dose screen, 48 h (100 = growth as untreated, 0 = no growth, -100 = all killed)
Conditions in all cases: 10 µM
K-562 leukemia = system: K-562 leukemia
MALME-3M melanoma = system: MALME-3M melanoma
MDA-MB-231 breast = system: MDA-MB-231 breast
RXF 393 renal = system: RXF 393 renal
SF-268 CNS = system: SF-268 CNS
SF-295 CNS = system: SF-295 CNS
SF-539 CNS = system: SF-539 CNS
UACC-257 melanoma = system: UACC-257 melanoma
M14 melanoma = system: M14 melanoma
HCT-15 colon = system: HCT-15 colon

Compound	growth (K-562 leukemia)	growth (MALME-3M melanoma)	growth (MDA-MB-231 breast)	growth (RXF 393 renal)	growth (SF-268 CNS)	growth (SF-295 CNS)	growth (SF-539 CNS)	growth (UACC-257 melanoma)	growth (M14 melanoma)	growth (HCT-15 colon)
COc1ccc(Nc2ncnc3c2c(SC)nn3-c2ccccc2)cc1	94%	93%	93.4%	81.3%	95.1%	88.7%	99.3%	106%	94.4%	–
COc1cc(-c2cc(/C=C/C(=O)c3ccc(Cl)c(Cl)c3)[nH]n2)cc(OC)c1OC	31.9%	87%	62.3%	67.3%	104%	141%	35%	89.7%	89.8%	–
COC(=O)C(C(C[N+](=O)[O-])c1ccccc1)=P(c1ccccc1)(c1ccccc1)c1ccccc1 (configuration not stated)	53.4%	96%	108%	85.9%	96.1%	91.6%	99.2%	91.5%	76.3%	–
CCCCCCNC(=O)Oc1ccc(/C(=C(/CC)Cc2ccccc2)c2ccc(OCCN3CCCCC3)cc2)cc1	24%	93.1%	83.6%	73.8%	80.9%	114%	91.9%	86.1%	94.7%	39%
Cn1c([N+](=O)[O-])cnc1/C=C1\Oc2ccc(Cl)cc2C1=O	1.86% (active)	-55% (active)	-22.5% (active)	-70.5% (active)	-32.1% (active)	-17.3% (active)	-50.3% (active)	-41.7% (active)	-33% (active)	–
COc1cc2cc3c(nc2cc1OC)CCN3Cc1ccc(NC(=O)Nc2cc(C(F)(F)F)cc(C(F)(F)F)c2)cc1	49.8%	92.1%	57.4%	82.5%	78.6%	69.6%	86.8%	89%	77.4%	–
CCOC(=O)C1(CC(C)C)CCOC1=O (configuration not stated)	97.8%	101%	109%	118%	98.7%	99.5%	97.7%	97.7%	106%	–
CCCCCCCC(C)NCCO (configuration not stated)	103%	107%	123%	105%	106%	90%	105%	90.8%	105%	–
CSc1nc(=O)n(Cc2ccc(Cl)cc2)c(=O)[nH]1	96.1%	105%	104%	115%	102%	146%	101%	102%	106%	103%
O=C(Nc1nc2ccccc2s1)Nc1ccc([N+](=O)[O-])cc1Cl	58.8%	96.4%	40.1%	-17.7% (active)	3.97% (active)	67.8%	-48.5% (active)	-10.6% (active)	79.7%	–
Cn1c([N+](=O)[O-])cnc1/C=C1\Oc2ccccc2C1=O	3.53% (active)	-71.1% (active)	-31.7% (active)	-68.9% (active)	-49% (active)	-1.94% (active)	-43.4% (active)	-57% (active)	-43.3% (active)	6.69% (active)
Cc1nc2c(c(=O)[nH]1)OCN(Cc1ccccc1)C2	88%	87%	107%	118%	103%	107%	109%	97.8%	101%	99.4%
COc1ccc2c(c1)O/C(=C\c1ccc([N+](=O)[O-])s1)C2=O	-1.48% (active)	80%	37.4%	-17.3% (active)	-9.02% (active)	69%	34.5%	64.4%	30.3%	0.318% (active)
NC(=S)N=Nc1c(O)c2ccccc2c2ccccc12	42.2%	60.5%	76.7%	99.4%	56.7%	82.7%	16.1%	-61.3% (active)	-68.6% (active)	23.3%
COc1ccc(CN2CCC(N3CCCC3=O)c3cc(Cl)ccc32)cc1 (configuration not stated)	106%	88.6%	123%	126%	108%	124%	110%	112%	97%	104%
COc1cc(Cl)cc(-c2nn(-c3cccc(NC(=O)Nc4ccc(Cl)c(Cl)c4)c3)cc2-c2ccncc2)c1	10%	-19.8% (active)	-21% (active)	4.46% (active)	25.3%	-2.42% (active)	20.9%	-11.5% (active)	18.7%	13.9%
CC(C)N(CCNc1nc(C(Cl)(Cl)Cl)nc2cc(Cl)ccc12)C(C)C	-53.9% (active)	-28% (active)	-66.4% (active)	-19% (active)	0.341% (active)	-64.9% (active)	-33.7% (active)	-64.7% (active)	-68.7% (active)	-38.4% (active)
CCCC1(CC(=O)O)OCCc2c1[nH]c1ccccc21 (configuration not stated)	156%	98.8%	103%	100%	103%	102%	112%	103%	112%	107%
O=C(CCCCC(=O)Nc1ccc2c(c1)/C(=C/c1ccc[nH]1)C(=O)N2)NO	85%	17.5%	94.4%	76.8%	76.2%	102%	81.1%	70.6%	58.6%	96.2%
O=C1C(c2ccccc2)C2C=CC(C2)N1O (configuration not stated)	96.9%	109%	102%	104%	107%	122%	113%	105%	111%	106%
COc1ccc(-n2c(SCc3cc(OC)c(OC)c(OC)c3)nc3ccc(C)cc3c2=O)cc1	16.9%	59.7%	59.8%	52.8%	80.6%	51.4%	77.7%	77.3%	53.8%	33.6%
Cc1ccc(NC(=O)NC2CCCCC2)cc1	98%	108%	115%	102%	108%	105%	102%	80.6%	107%	96.3%
CCN(CC)Cc1cc(Nc2ccnc3cc(Cl)ccc23)ccc1OC	45.1%	110%	55.7%	64.2%	96.6%	91%	62.7%	94.4%	7.19% (active)	56.4%
c1ccc(CNc2ncnc3scc(-c4cccs4)c23)nc1	42.7%	89.5%	59.9%	73.6%	79.7%	41.2%	72.7%	46.1%	70.7%	76%
COc1cc(NC(=O)CCSc2nc3ccc(Cl)cc3c(=O)n2Cc2ccccc2)cc(OC)c1OC	67.1%	84.3%	51.2%	57.2%	95.1%	66.2%	26.8%	61%	75.2%	72.5%
COc1cc(-c2cc(/C=C/C(=O)c3ccc(F)c(F)c3)[nH]n2)cc(OC)c1OC	29.8%	72.5%	49.7%	76.9%	61.7%	10.4%	65.6%	80.8%	67.9%	46.6%
CCOC(=O)N1C=CC2C=CC1C1C=CC=CC2N1C(=O)OCC (configuration not stated)	47.8%	94.8%	87%	86.8%	101%	116%	81.2%	87.7%	89.5%	86.2%
COc1ccc(C2=Nc3c(C)nn(-c4ccccc4)c3NC(c3ccc(Oc4ccnc5cc(Cl)ccc45)c(OC)c3)C2)cc1 (configuration not stated)	62.2%	95.6%	58%	80.4%	78.8%	93.1%	92.2%	98.3%	95.1%	62.9%
